In the library only some 7.5% were active in any assay of this set; here they are far more common.
VACV mCherry inh: vaccinia inhibition (mCherry reporter); AID 720579; Vaccinia virus mCherry reporter infection, fluorescence; hit rate 0.63% among 310,000; Potency, µM (titrated, usually from 36.5 µM), inactives show at the highest dose activity change, negative = inhibition, hits mostly inhibitors; calls by dose curve; tested in A549 cells; note: potency is the fitted concentration of half-maximal effect; nearly all actives have a fitted effect of over 35% in size
HCMV antiviral: human cytomegalovirus inhibition; HFF cells, HCMV-luciferase reporter, 72 h; active compounds read low; activity change, negative = inhibition, % at 57.5 µM; hit rate 4.5% among 410,000; AID 1259415; in the data active = activity change below about -60%; inconclusive = no clear call, values can overlap the other calls; inactive = above about -39%
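After 16 h attachment at 37C, HFF cells received test compound and HCMV-luciferase (1 PFU/cell); reporter luminescence read 72 h later, data normalized against buffer-only and known inhibitor Salinomycin.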
FMDV antiviral: blocks foot and mouth disease virus; FMDV antiviral cell-based qHTS; Potency, µM (top dose mostly 57.9 µM), for the others: top-dose activity change, negative = inhibition, usual class: inhibitors; hit rate 1.2% among 410,000; calls by dose curve; tested in HEK293T cells; note: read-out not given here; potency is the fitted concentration of half-maximal effect; nearly all actives have a fitted effect of over 45% in size
Vaccinia Venus: inhibitors of vaccinia virus (Venus reporter); Potency, µM (highest dose often 36.5 µM), without a hit: at the top dose activity change, negative = inhibition, usual class: inhibitors; hit rate 0.46% among 330,000; Vaccinia virus Venus reporter expression, fluorescence; AID 720580; calls by dose curve; tested in A549 cells; note: potency is the fitted concentration of half-maximal effect; nearly all actives have a fitted effect of over 30% in size
Giardia FBPA inh: blocks Giardia fructose-bisphosphate aldolase activity; purified Giardia FBPA; Potency, µM (top dose mostly 59.6 µM), inactives show at the highest dose activity, negative = inhibition, hits mostly inhibitors; A8B2U2; hit rate 0.71% among 290,000; note: potency is the fitted concentration of half-maximal effect; nearly all actives have a fitted effect of over 55% in size
Target sequence (A8B2U2 whole entry, looked up): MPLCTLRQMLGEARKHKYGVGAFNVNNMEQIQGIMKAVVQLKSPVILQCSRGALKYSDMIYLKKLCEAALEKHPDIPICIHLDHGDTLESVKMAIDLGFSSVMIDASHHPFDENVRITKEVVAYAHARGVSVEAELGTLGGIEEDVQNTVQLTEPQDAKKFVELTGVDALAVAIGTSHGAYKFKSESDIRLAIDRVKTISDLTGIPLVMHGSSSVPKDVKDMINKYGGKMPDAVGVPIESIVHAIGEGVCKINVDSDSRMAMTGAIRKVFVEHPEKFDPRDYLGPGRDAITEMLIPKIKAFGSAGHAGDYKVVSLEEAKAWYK
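40 nM FBPA preincubated 10 min at RT with compound (up to 57.5 uM final), then substrate plus GAPDH/TPI/NAD/arsenate coupling and diaphorase/resazurin added. Fluorescence read after 20 min at RT, 525/598 nm.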
HCV inh: blocks hepatitis C virus; Huh7.5.1 HCVcc-Cre infection, luciferase reporter, 44 h; Potency, µM (highest dose often 41.8 µM), inactives show at the highest dose activity change, negative = inhibition, actives largely listed as inhibitors; hit rate 3.4% among 340,000; note: potency is the fitted concentration of half-maximal effect
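Luciferase read-out (15 sec integration) after a 15 min room-temperature substrate step quantifies HCVcc-Cre infection. Cells, 1,000 per well, had compound added 4 h post-plating, then virus at ~0.5 moi, and were cultured 44 h.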
The depositor's hits bear a star; i = inactive; ? = inconclusive; . = no result given; [ ] = another dose, or the depositor's remark. Unless noted, calls come from the whole dose curve; as a rule, active = well fitted curve in the direction sought with a large enough effect; inconclusive = small, poorly fitted or top-dose-only effect, or another doubt; inactive = no such curve, though single readings can be large; an effect the other way counts as inactive or inconclusive. % is set by controls: 0 for no effect and ±100 for the full control effect.

SMILES	VACV mCherry inh	HCMV antiviral	FMDV antiviral	Vaccinia Venus	Giardia FBPA inh	HCV inh
c1ccc(Nc2nc(NCc3ccco3)nc3nccnc23)cc1	-11%	.	.	-15%	.	.
COc1ccc(C=CC(=O)c2ccc3cc(OC)c(OC)cc3c2)cc1OC	?	183	?	?	.	.
CC(=O)Nc1cc(-c2ccc(N3CCN(C)CC3)cc2)cn2c(-c3ccc(S(C)(=O)=O)cc3)cnc12	6%	-5	-7%	-16%	.	.
CSc1nc(N)nc(SCC(=O)C23CC4CC(CC(C4)C2)C3)c1C#N	.	-33	?	.	-6%	10µM*
CC(C)(C)Cc1nnc(NC(=O)CSc2ccccc2)s1	.	78	37%	.	10%	6%
Cc1ccc(Oc2cnc3ccccc3n2)cc1	.	?	58%	.	-2%	17%
COC(=O)C1=CN(c2ccc3c(c2)OCO3)C(N)=C(C#N)C1c1cccc(F)c1 (stereo not drawn)	?	-11	6%	-23%	.	.
Cc1ccc(NC(=O)CSc2ncnc3ccccc23)cc1S(=O)(=O)N1CCCCC1	?	-17	16µM*	?	0%	?
COc1ccc(OC(C)C(=O)Nc2ccc([N+](=O)[O-])cc2)cc1 (stereo not drawn)	-11%	-7	?	-8%	5%	1%
CCNC1=C(Cl)C(=O)c2ccccc2C1=O	.	-33	-25%	?	?	?
O=C(CS(=O)(=O)Cc1ccccc1)Nc1ccccn1	i	-102*	13%	-17%	0%	-6%
O=C1c2cccc3cccc(c23)C(=O)N1CC1CCN(CC(O)COCc2ccc3c(c2)OCO3)CC1 (stereo not drawn)	-5%	-20	-29%	-17%	4%	10µM*
O=C(Nc1ccccc1OCc1ccccc1)c1ccccc1Br	.	1	-9%	.	0%	11µM*
CN1C2CCC1CC(N(CCc1ccccc1)C(=O)c1ccc(Cl)cc1)C2 (stereo not drawn)	.	0	-15%	.	-4%	-21%
CCn1c(CCCCc2n[nH]c(=S)n2CC)n[nH]c1=S	.	17	-10%	.	-25%	7%
CCN1CCN(C(c2cc3cccc(C)c3[nH]c2=O)c2nnnn2Cc2ccccc2)CC1 (stereo not drawn)	.	59	17%	.	2%	5%
Cc1oc(-c2ccccc2Cl)nc1CSCC(=O)NC1CCCC1	i	-75*	-14%	-22%	10%	-12%
O=C1CCN(S(=O)(=O)c2cc(C(F)(F)F)ccc2Cl)CC1	.	-5	-6%	.	.	-6%
Clc1cccc(Cc2c(-c3ccco3)nc3ccc(Cl)cn23)c1	4%	-18	40µM*	0%	.	.
COC(=O)[C@]12CCCCC=C1N(Cc1ccccc1)C(=O)[C@H](CC(=O)NCc1cccs1)C2	-3%	-66*	0%	-16%	.	.
O=[N+]([O-])c1ccc(O)c(NC(=S)Nc2ccccc2)c1	.	-89*	43%	.	-14%	-10%
O=C(N1CCN(c2ccccn2)CC1)N1c2ccccc2Sc2ccccc21	.	-66*	?	.	7%	?
CCOC(=O)Cc1ccc(NC(=O)N2CCC(CN3CCCCCC3)CC2)cc1	-8%	3	0%	-11%	.	.
CCn1c(N2CCC(Cc3ccccc3)CC2)nc2c1c(=O)[nH]c(=O)n2C	?	44	28µM*	-26%	-7%	-23%
Cc1ccc(NC(=O)Cn2cc(C(F)(F)F)cc(Cl)c2=O)cc1S(=O)(=O)N1CCCCC1	-7%	6	-19%	-18%	.	?
SMILES	VACV mCherry inh	HCMV antiviral	FMDV antiviral	Vaccinia Venus	Giardia FBPA inh	HCV inh
O=C(NC(=S)Nc1ccccn1)c1ccccc1	i	0	46%	-13%	?	-18%
Cc1c(NC(=O)Nc2cccs2)cccc1[N+](=O)[O-]	.	-72*	15%	.	-14%	?
CCn1c(C)c(C)c2cc(C(=O)Nc3cccc(Cl)c3)ccc21	?	22	1%	-28%	-7%	2µM*
CCOc1ccc(N2CC(C(=O)Nc3ccccc3OC)CC2=O)cc1 (stereo not drawn)	-7%	5	25%	-3%	-1%	-5%
COc1cccc(NC(=O)c2ccc(-c3nc(COc4ccc(C)cc4)c(C)o3)cc2)c1	-23%[7.34 µM]	17	0%	-30%[7.34 µM]	.	.
Cc1cc(F)ccc1NC(=O)CCCN(C)S(=O)(=O)c1ccc(F)cc1	i	24	-14%	-10%	11%	-28%
C=C(C)COc1ccc(-c2n[nH]c(C)c2-c2ccc(Br)cc2)c(O)c1	?	-77*	.	?	-8%	?
CC(=O)c1ccc(S(=O)(=O)N2CCN(C(=O)c3cccc(S(=O)(=O)N4CC(C)OC(C)C4)c3)CC2)cc1 (stereo not drawn)	.	-28	-24%	.	.	0%
CC(C)(C)c1cc(Cl)c(O)c(NC(=S)NC(=O)c2cccnc2)c1	.	-95*	-9%	.	-1%	?
Cc1ccc(OCCCCn2cnc3ccccc32)c(C)c1	.	-98*	-14%	.	?	?
C=C1CC2C(CCC3(C)C2CCC3(O)C(C)=O)C2(C)CCC(=O)C=C12 (stereo not drawn)	-12%	-79*	25µM*	?	1%	-12%
N#Cc1cc2c(nc1SCc1ccccc1)CCC2	.	-13	0%	.	-1%	-6%
O=C(N/N=C/c1ccc(O)c2ncccc12)c1cccc(Br)c1	?	-99*	-4%	?	?	3.5µM*
COc1ccc(CNCCC(c2ccc(OC)cc2)c2ccccc2OC)cc1 (stereo not drawn)	i	?	-6%	-26%	0%	?
COc1cccc(Cn2cccc(NC(=O)Nc3ccc(C#N)cc3)c2=O)c1	.	-66*	18µM*	.	-5%	4µM*
CC(C)(C)c1ccc(C(=O)NC(=S)Nc2sc3c(c2C#N)CCC3)cc1	-23%	-38	-25%	-13%	-6%	?
COc1cc(/C=C/c2nnc3c4ccccc4ncn23)cc(OC)c1OC	-15%	19	0%	-30%	-14%	2.2µM*
O=C(Nc1ccc([N+](=O)[O-])cc1)c1cncc(Br)c1	.	-85*	8%	.	-1%	-8%

High-throughput results from PubChem BioAssay.
